The values below come from paper PMC8384837, “Expanding the binding specificity for RNA recognition by a PUF domain”.

Holding throughout (assay): yeast three-hybrid, YBZ-1, SC-Leu-His + 0.5 mM 3-AT, 4 days
What all share (details): tags: N-Gal4 AD-HA kept; label: inside an RPR1-promoter hybrid RNA with tandem MS2 sites; ssRNA

One assay has as its target PUM1 PUF domain R7-GGN (Homo sapiens, UniProt Q14671 828-1176, S1079G;N1080G;E1083N). In outline: (§1)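 Pumilio-1 PUF domain libraries, randomized at the three base-contacting residues of each repeat, were co-expressed with matching RNA elements from a centromeric plasmid in strain YBZ-1, which carries a LexA–MS2 coat fusion and a HIS3 reporter. Transformants grew for four days on SC-Leu (input) or on SC-Leu-His + 0.5 mM 3-AT (selection), and the repeat regions were PCR-amplified and Illumina-sequenced. The interaction score is the log change in variant frequency from input to selection. That logarithm is base 2, with a pseudocount of 1 where a variant was absent.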

A further assay concerns the target PUM1 PUF domain R7-RVV (Homo sapiens, UniProt Q14671 828-1176, S1079R;N1080V;E1083V). In outline:
as §1

The target of the next assay is PUM1 PUF domain R4-SNM (Homo sapiens, UniProt Q14671 828-1176, N971S;H972N;Q975M). In outline:
as §1

The target in the next assay is PUM1 PUF domain R4-EWY (Homo sapiens, UniProt Q14671 828-1176, N971E;H972W;Q975Y). In outline:
as §1

The next assay addresses PUM1 PUF domain R8-LWR (Homo sapiens, UniProt Q14671 828-1176, N1122L;Y1123W;Q1126R). The procedure, abridged: as §1
In a further assay the target is PUM1 PUF domain R8-SWG (Homo sapiens, UniProt Q14671 828-1176, N1122S;Y1123W;Q1126G). The procedure, abridged: as §1
In the next assay the target is PUM1 PUF domain R8-RGK (Homo sapiens, UniProt Q14671 828-1176, N1122R;Y1123G;Q1126K). In outline:
as §1

Another assay has as its target PUM1 PUF domain R3-APF (Homo sapiens, UniProt Q14671 828-1176, C935A;R936P;Q939F). In outline:
as §1

Another assay addresses PUM1 PUF domain R8-VWQ (Homo sapiens, UniProt Q14671 828-1176, N1122V;Y1123W). In outline: as §1
In another assay the target is PUM1 PUF domain R3-KSG (Homo sapiens, UniProt Q14671 828-1176, C935K;R936S;Q939G). In outline:
as §1

As for “GGCUAGAACUAGUGGAUCCCCCGGCGCCCGGCGGCUCGAGCCCGGGUAAGUUUAAAUAGUCUGCAUGCCGCCGGGCGCCAUGCCUGCAGGUCGACUCUAGAAAACAUG”, the binding signal with PUM1 PUF domain R7-GGN was 3.78 log2 enrichment (interaction score); with PUM1 PUF domain R7-RVV it was 2.58 log2 enrichment (interaction score).

For the sequence “GGCUAGAACUAGUGGAUCCCCCGGCGCCCGGCGGCUCGAGCCCGGGUAAGUGUAUAUAGUCUGCAUGCCGCCGGGCGCCAUGCCUGCAGGUCGACUCUAGAAAACAUG”, the binding signal with PUM1 PUF domain R4-SNM was 2.9 log2 enrichment (interaction score); with PUM1 PUF domain R4-EWY, 5.52 log2 enrichment (interaction score).

For the sequence “GGCUAGAACUAGUGGAUCCCCCGGCGCCCGGCGGCUCGAGCCCGGGUAAGUGUAAAUAGUCUGCAUGCCGCCGGGCGCCAUGCCUGCAGGUCGACUCUAGAAAACAUG”, the binding signal was 4.7 log2 enrichment (interaction score) with PUM1 PUF domain R8-LWR; 2 log2 enrichment (interaction score) in the assay with PUM1 PUF domain R4-SNM; 2.95 log2 enrichment (interaction score) with PUM1 PUF domain R8-SWG; 0.16 log2 enrichment (interaction score) with PUM1 PUF domain R8-RGK; 5.42 log2 enrichment (interaction score) with PUM1 PUF domain R3-APF.

Consider “GGCUAGAACUAGUGGAUCCCCCGGCGCCCGGCGGCUCGAGCCCGGGUAAGCGUAAAUAGUCUGCAUGCCGCCGGGCGCCAUGCCUGCAGGUCGACUCUAGAAAACAUG”, for which the binding signal in the assay with PUM1 PUF domain R8-LWR is 4.82 log2 enrichment (interaction score); in the assay with PUM1 PUF domain R8-VWQ it was 2.89 log2 enrichment (interaction score); with PUM1 PUF domain R8-SWG it was 2.43 log2 enrichment (interaction score); with PUM1 PUF domain R8-RGK, 2.62 log2 enrichment (interaction score).

On to “GGCUAGAACUAGUGGAUCCCCCGGCGCCCGGCGGCUCGAGCCCGGGUAAGUGUAAUUAGUCUGCAUGCCGCCGGGCGCCAUGCCUGCAGGUCGACUCUAGAAAACAUG”, for which the binding signal with PUM1 PUF domain R3-KSG is 2.51 log2 enrichment (interaction score).
